Active and inactive are the calls of the source. Rule for the calls: active = hit-call score of the fitted dose curve at least 0.9, where 1 is the maximum; inactive = score below 0.9.

Assay [1] is described as follows: ATG_E_Box_CIS: Attagene CIS-FACTORIAL HepG2 Assay for human Enhancer Box (E-box) (AID 2282936). The settings on record: HepG2 E-box cis-reporter transcription, actives raise or lower the signal. An outline of the steps: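 DMSO served as negative control and baseline for bidirectional fitting. Human hepatoma HepG2 cells, transiently transfected with cis-reporter constructs, were dosed 24 h; reporter mRNA read by RT-PCR and capillary electrophoresis.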

A short description of assay [2]: ATG_M_61_CIS: Attagene CIS-FACTORIAL HepG2 Assay for M61 Transcription Factor (Internal Marker) (AID 2282937). The settings on record: HepG2 Attagene CIS-FACTORIAL M61 internal marker reporter; actives raise or lower the signal. The gist of the method:
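Fluorescence from labelled cDNA fragments, separated by capillary electrophoresis, quantifies reporter induction. HepG2 cells bearing transiently transfected cis-promoter MRTUs were incubated with test chemical for 24 h; DMSO defined baseline for gain/loss fitting.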

A short description of assay [3]: ATG_EGR_CIS: Attagene CIS-FACTORIAL HepG2 Assay for human Early Growth Response 1 (EGR1) (AID 2282938). The settings on record: HepG2 Attagene CIS-FACTORIAL EGR reporter mRNA; actives raise or lower the signal. An outline of the steps:
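Cell-based multiplex transcription assay: HepG2 carrying transfected cis-element reporter units, 24 h chemical treatment. Fluorescence from capillary electrophoresis of RT-PCR products gives mRNA levels; fitting is bidirectional relative to DMSO.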

Assay [4] can be described thus: ATG_M_19_CIS: Attagene CIS-FACTORIAL HepG2 Assay for M19 Transcription Factor (Internal Marker) (AID 2282939). As to conditions: HepG2 Attagene CIS-FACTORIAL M19 internal marker reporter; actives raise or lower the signal. An outline of the steps:
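HepG2 cells transiently transfected with cis-regulated multiplexed reporter units, dosed 24 h. Reporter mRNA quantified by RT-PCR and capillary electrophoresis; internal background marker fitted bidirectionally versus DMSO.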

Assay [5] is described as follows: ATG_Ets_CIS: Attagene CIS-FACTORIAL HepG2 Assay for human Erythroblast Transformation Specific (ETS) (AID 2282941). The settings on record: HepG2 ETS cis-reporter transcription, actives raise or lower the signal. An outline of the steps:
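HepG2 cells transfected with multiple cis-regulated reporter units measuring endogenous ETS-driven transcription, 24 h after dosing. Reporter mRNA quantified by RT-PCR with capillary electrophoresis; bidirectional fit relative to DMSO.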

The target of assay [6] is Hepatocyte nuclear factor 3-beta (Homo sapiens) (UniProt Q9Y261). Description: ATG_FoxA2_CIS: Attagene CIS-FACTORIAL HepG2 Assay for human Forkhead box A2 (FOXA2) (AID 2282942). As to conditions: HepG2 cis-reporter transcription factor activity, 24 h; actives raise or lower the signal. The gist of the method: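 In transiently transfected human HepG2 cells, promoter-driven reporter mRNA levels after 24 h chemical exposure are determined via RT-PCR with capillary electrophoresis. DMSO serves as baseline for bidirectional fitting.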

Assay [7] is described as follows: ATG_FoxO_CIS: Attagene CIS-FACTORIAL HepG2 Assay for human Forkhead box O (FoxO) (AID 2282943). The settings on record: HepG2 Attagene cis-reporter, FoxO element, mRNA; actives raise or lower the signal. An outline of the steps: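 Endogenous transcription factor activity read from multiplexed cis-promoter reporter transcripts in transiently transfected HepG2, 24 h after dosing. Reporter RNA measured via RT-PCR plus capillary electrophoresis of FAM-labeled products; gain or loss relative to DMSO.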

Assay [8] can be described thus: ATG_GATA_CIS: Attagene CIS-FACTORIAL HepG2 Assay for human GATA Binding Protein (AID 2282944). As to conditions: HepG2 GATA cis-element reporter, Attagene multiplex mRNA; actives raise or lower the signal. An outline of the steps: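 HepG2 cells transiently transfected with multiplexed cis-element reporter units measure endogenous GATA activity; after 24 h compound exposure, reporter mRNA quantified by RT-PCR and capillary electrophoresis. Changes fitted in both directions vs DMSO.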

Assay [9] in a line: ATG_GLI_CIS: Attagene CIS-FACTORIAL HepG2 Assay for human Zinc Finger Protein GLI1 (AID 2282945). The settings on record: HepG2, Attagene cis-factorial reporter mRNA, GLI element; actives raise or lower the signal. An outline of the steps: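 Bidirectional curve fits relative to DMSO, using reporter mRNA levels from RT-PCR plus capillary electrophoresis. Cells were HepG2 transiently carrying cis-regulated reporter constructs, harvested 24 h after dosing.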

Assay [10] can be described thus: ATG_M_32_CIS: Attagene CIS-FACTORIAL HepG2 Assay for M32 Transcription Factor (Internal Marker) (AID 2282949).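 Note: background control marker of the multiplexed CIS panel rather than a real target.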 The settings on record: HepG2 Attagene cis-factorial M32 reporter, mRNA; actives raise or lower the signal. The gist of the method:
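Following 24 h chemical exposure of HepG2 cells transiently expressing cis-promoter reporter constructs, reporter transcript levels were determined by RT-PCR with fluorescent labelling and capillary electrophoresis, then fitted bidirectionally against DMSO.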

The nature of assay [11]: ATG_M_06_CIS: Attagene CIS-FACTORIAL HepG2 Assay for M06 Transcription Factor (Internal Marker) (AID 2282950). The settings on record: HepG2 Attagene CIS-FACTORIAL M06 internal marker reporter; actives raise or lower the signal. An outline of the steps:
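Internal background marker within multiplexed cis-reporter HepG2 system. Cells transiently transfected, dosed 24 h; reporter mRNA measured by RT-PCR, HpaI digestion and capillary electrophoresis. Bidirectional fit relative to DMSO.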

For assay [12], the target named is Hepatocyte nuclear factor 6 (Homo sapiens) (UniProt Q9UBC0). Description: ATG_HNF6_CIS: Attagene CIS-FACTORIAL HepG2 Assay for human Hepatocyte Nuclear Factor 6 (HNF6) (AID 2282952). The settings on record: HepG2 Attagene cis-factorial HNF6 reporter transcription; actives raise or lower the signal. The gist of the method: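 HepG2 cells transiently transfected with cis-element-driven multiplexed reporter units measuring endogenous transcription factor activity. After 24 h exposure, reporter mRNA quantified by RT-PCR, FAM-labelled fragments and capillary electrophoresis; bidirectional fitting versus DMSO.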

Assay [13] deals with Heat shock factor protein 1 (Homo sapiens) (UniProt Q00613). Put plainly: ATG_HSE_CIS: Attagene CIS-FACTORIAL HepG2 Assay for human Heat Shock Transcription Factor 1 (HSE) (AID 2282953). As to conditions: HepG2 HSE cis-reporter, Attagene RNA transcription; actives raise or lower the signal. The gist of the method:
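HepG2 cells transfected with cis-promoter reporter units sensing endogenous transcription factor activity; reporter mRNA quantified 24 h post-dose by RT-PCR and capillary electrophoresis of 6-FAM-labelled products. Bidirectional fitting against DMSO.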

Assay [14] in a line: ATG_MRE_CIS: Attagene CIS-FACTORIAL HepG2 Assay for human Metal Responsive Element (MRE) (AID 2282954). As to conditions: HepG2 MRE cis-reporter transcription, Attagene multiplex; actives raise or lower the signal. An outline of the steps:
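After a 24 h chemical exposure, transiently transfected HepG2 cells yield RNA whose reporter sequences are amplified, FAM-labelled and sized by capillary electrophoresis. Curves are fitted bidirectionally relative to DMSO.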

Assay [15] can be described thus: ATG_PBREM_CIS: Attagene CIS-FACTORIAL HepG2 Assay for human Phenobarbital-responsive Enhancer Module (PBREM) (AID 2282955). The settings on record: HepG2 PBREM cis-reporter, Attagene multiplexed transcription; actives raise or lower the signal. The gist of the method:
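After a 24 h incubation with test chemical, transfected HepG2 cells yield total RNA; reporter-specific RT-PCR products are fluorescently labelled, HpaI-digested and resolved by capillary electrophoresis against ROX size standards.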

Assay [16] in a line: ATG_GRE_CIS: Attagene CIS-FACTORIAL HepG2 Assay for human Glucocorticoid Response Elements (GRE) (AID 2282947). As to conditions: HepG2 GRE cis-reporter, Attagene multiplex mRNA; actives raise or lower the signal. An outline of the steps: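 Assay uses human hepatoma HepG2 cells transfected with cis-promoter reporter units, exposed 24 h. mRNA from reporters detected by RT-PCR plus capillary electrophoresis; DMSO serves as negative control and baseline.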

Assay [17] can be described thus: ATG_ISRE_CIS: Attagene CIS-FACTORIAL HepG2 Assay for human Interferon Regulatory Factor 1 (IRF1) binding to an Interferon-Stimulated Response Element (ISRE) (AID 2282948). As to conditions: HepG2 ISRE cis-reporter (Attagene), mRNA transcription readout; actives raise or lower the signal. The gist of the method: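 Transiently transfected HepG2 cells carrying cis-element reporter units, dosed 24 hours. Reporter mRNA quantified by RT-PCR, fluorescent primer extension, HpaI digestion and capillary electrophoresis. Bidirectional fitting relative to DMSO.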

The target of assay [18] is Hypoxia-inducible factor 1-alpha (Homo sapiens) (UniProt Q16665). Put plainly: ATG_HIF1a_CIS: Attagene CIS-FACTORIAL HepG2 Assay for human Hypoxia Inducible Factor 1 (HIF1A) (AID 2282951). The settings on record: HepG2 Attagene cis-factorial HIF1a reporter transcription; actives raise or lower the signal. An outline of the steps: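 In this multiplexed cell assay, HepG2 cells bearing transfected cis reporters are dosed for 24 h and reporter mRNA is read by RT-PCR plus capillary electrophoresis; signal increases and decreases are both scored against DMSO.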

For assay [19], the target named is Bile acid receptor (Homo sapiens) (UniProt Q96RI1). Description: ATG_IR1_CIS: Attagene CIS-FACTORIAL HepG2 Assay for human Nuclear Receptor Subfamily 1 Group H Member 4 (NR1H4), IR1 submotif (AID 2282946). The settings on record: IR1 reporter transcription, actives raise or lower the signal. The gist of the method: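 Cells (human HepG2) carry transiently transfected cis-promoter reporter transcription units. Compounds are incubated 24 h, total RNA is reverse-transcribed and amplified, and labelled fragments are resolved by capillary electrophoresis. Curves use DMSO as baseline.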
Sequence of Bile acid receptor (Homo sapiens) (Q96RI1 whole entry, looked up, the tested form may be a part): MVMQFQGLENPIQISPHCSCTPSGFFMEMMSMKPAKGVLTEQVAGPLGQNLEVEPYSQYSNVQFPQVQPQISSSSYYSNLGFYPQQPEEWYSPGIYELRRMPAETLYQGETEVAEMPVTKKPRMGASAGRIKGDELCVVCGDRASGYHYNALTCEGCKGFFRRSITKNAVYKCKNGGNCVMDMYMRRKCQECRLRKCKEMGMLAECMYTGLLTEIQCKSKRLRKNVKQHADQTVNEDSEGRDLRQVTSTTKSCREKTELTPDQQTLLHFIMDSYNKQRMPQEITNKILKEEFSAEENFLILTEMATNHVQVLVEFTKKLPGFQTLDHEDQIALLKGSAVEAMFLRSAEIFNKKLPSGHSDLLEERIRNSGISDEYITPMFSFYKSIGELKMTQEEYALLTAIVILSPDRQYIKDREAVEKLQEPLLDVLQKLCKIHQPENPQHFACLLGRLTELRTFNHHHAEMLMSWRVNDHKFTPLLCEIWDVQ

Sequence of Hepatocyte nuclear factor 6 (Homo sapiens) (Q9UBC0 whole entry, looked up, the tested form may be a part): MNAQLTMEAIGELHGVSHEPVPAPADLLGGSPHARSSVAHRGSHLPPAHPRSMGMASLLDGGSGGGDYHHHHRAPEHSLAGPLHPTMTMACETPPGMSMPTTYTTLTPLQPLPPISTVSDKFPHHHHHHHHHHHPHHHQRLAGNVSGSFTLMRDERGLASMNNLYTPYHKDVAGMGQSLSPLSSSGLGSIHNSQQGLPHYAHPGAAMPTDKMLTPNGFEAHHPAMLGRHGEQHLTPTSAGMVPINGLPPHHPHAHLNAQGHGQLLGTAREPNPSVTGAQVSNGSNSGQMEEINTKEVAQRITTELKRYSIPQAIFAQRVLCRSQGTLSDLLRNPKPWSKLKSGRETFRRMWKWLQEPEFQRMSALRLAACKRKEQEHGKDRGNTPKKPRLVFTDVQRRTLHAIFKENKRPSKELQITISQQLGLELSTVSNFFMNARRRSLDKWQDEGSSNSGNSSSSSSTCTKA
Sequence of Heat shock factor protein 1 (Homo sapiens) (Q00613 whole entry, looked up): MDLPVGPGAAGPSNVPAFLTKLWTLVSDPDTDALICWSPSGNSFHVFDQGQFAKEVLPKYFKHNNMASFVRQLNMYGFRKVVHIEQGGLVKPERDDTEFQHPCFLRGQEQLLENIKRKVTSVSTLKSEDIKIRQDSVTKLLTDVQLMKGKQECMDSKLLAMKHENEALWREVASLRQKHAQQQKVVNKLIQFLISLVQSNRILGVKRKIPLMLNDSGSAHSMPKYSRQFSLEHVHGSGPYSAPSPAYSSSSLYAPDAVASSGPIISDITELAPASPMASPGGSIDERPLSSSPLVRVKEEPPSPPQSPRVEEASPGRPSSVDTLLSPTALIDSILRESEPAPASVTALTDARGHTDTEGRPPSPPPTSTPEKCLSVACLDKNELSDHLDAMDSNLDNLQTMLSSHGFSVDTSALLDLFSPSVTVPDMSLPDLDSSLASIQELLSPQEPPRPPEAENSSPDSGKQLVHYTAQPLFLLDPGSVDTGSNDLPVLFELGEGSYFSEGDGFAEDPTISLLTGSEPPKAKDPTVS
Sequence of Hypoxia-inducible factor 1-alpha (Homo sapiens) (Q16665 whole entry, looked up): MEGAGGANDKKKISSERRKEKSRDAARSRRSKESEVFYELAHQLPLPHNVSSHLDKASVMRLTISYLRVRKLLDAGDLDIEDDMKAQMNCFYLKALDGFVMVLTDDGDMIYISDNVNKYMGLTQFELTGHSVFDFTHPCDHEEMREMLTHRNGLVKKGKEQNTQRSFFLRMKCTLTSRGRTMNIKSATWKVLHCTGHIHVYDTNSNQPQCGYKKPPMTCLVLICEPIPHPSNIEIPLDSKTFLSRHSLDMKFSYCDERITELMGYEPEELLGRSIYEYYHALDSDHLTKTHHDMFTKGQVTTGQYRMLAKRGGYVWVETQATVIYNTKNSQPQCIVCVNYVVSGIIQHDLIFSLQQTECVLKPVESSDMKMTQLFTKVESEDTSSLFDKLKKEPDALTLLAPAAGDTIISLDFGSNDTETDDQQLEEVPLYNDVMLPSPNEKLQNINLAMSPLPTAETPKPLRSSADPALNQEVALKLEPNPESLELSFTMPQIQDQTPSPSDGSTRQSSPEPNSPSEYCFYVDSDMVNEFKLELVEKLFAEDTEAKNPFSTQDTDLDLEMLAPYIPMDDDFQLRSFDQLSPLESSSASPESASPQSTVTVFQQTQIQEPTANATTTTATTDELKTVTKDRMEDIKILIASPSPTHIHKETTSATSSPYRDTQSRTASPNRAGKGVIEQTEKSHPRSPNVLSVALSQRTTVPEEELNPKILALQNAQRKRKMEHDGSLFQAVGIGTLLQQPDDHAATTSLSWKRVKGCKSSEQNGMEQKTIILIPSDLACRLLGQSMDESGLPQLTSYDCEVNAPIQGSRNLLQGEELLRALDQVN
Sequence of Hepatocyte nuclear factor 3-beta (Homo sapiens) (Q9Y261 whole entry, looked up): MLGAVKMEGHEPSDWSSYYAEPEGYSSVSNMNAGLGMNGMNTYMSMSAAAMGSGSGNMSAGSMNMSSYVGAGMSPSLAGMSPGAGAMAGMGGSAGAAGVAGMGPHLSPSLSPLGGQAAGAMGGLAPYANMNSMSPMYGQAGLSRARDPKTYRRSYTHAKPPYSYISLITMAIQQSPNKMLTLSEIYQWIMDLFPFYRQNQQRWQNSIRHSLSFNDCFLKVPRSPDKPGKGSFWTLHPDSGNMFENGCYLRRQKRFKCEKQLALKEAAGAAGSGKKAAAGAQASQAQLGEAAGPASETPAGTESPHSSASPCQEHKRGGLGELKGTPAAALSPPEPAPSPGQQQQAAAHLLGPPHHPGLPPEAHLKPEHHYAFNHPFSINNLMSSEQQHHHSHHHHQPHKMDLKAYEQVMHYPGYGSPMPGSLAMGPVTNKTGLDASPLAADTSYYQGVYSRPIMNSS

As for `CN(C)NC(=O)CCC(=O)O`, the result in assay [1], in assay [2], in [3], in assay [4], in [5] and in assay [6] was inactive. In addition, the molecule was called inactive in [7], in [8], in assay [9], in assay [10], in assay [11] and in [12]. The call in [13], in assay [14] and in [15] was inactive.
For the molecule `CC(C)=CC1C(C(=O)OCN2C(=O)C3=C(CCCC3)C2=O)C1(C)C` (configuration not stated), the result in [1], in [2], in [4], in [5], in assay [6] and in assay [7] was inactive. Besides, the molecule was called inactive in [8], in assay [9], in [16], in assay [17], in [10] and in assay [11]. The call in assay [12] was inactive. For the same molecule, the AC50 in assay [3] was 62.1 µM (active); in assay [18], 50 µM (active); in assay [13], 93.9 µM (active); in assay [14], 64.6 µM (active).
With `CC(C1CC1)C(O)(Cn1cncn1)c1ccc(Cl)cc1` (configuration not stated), the outcome in assay [1], in assay [2], in assay [3], in assay [4], in assay [5] and in [6] was inactive. Moreover, the outcome in assay [7], in [8], in assay [9], in [10], in assay [11] and in assay [12] was inactive. In addition, the result in [13] and in [14] was inactive.
Turning to `CCCCOC(=O)c1ccccc1C(=O)O`, the result in assay [1], in assay [2], in assay [3], in assay [4], in assay [5] and in assay [7] was inactive. Further, the molecule was classed as inactive in assay [8], in assay [9], in assay [19], in assay [10], in assay [11] and in assay [12]. Besides, the molecule was classed as inactive in assay [13], in [14] and in [15]. In assay [6], the AC50 was 81.4 µM (active).
For `CCOP(=S)(OCC)Oc1ccc([N+](=O)[O-])cc1`, the result in assay [1], in assay [2], in assay [3], in [4], in assay [5] and in assay [6] was inactive. The result in [7], in assay [8], in assay [9], in assay [16], in [10] and in [11] was inactive. In addition, the outcome in assay [12], in [13] and in assay [15] was inactive. For the same molecule, the concentration at half-maximal activity (AC50) in assay [14] was 50 µM (active).
As for `COc1cc(OC)nc(Sc2cccc(Cl)c2C(=O)O)n1`, the outcome in [1], in assay [2], in assay [3], in assay [4], in [5] and in assay [6] was inactive. For the same molecule, the outcome in assay [7], in [8], in [9], in [16], in assay [10] and in assay [11] was inactive. Further, the call in assay [18], in assay [12], in assay [13], in assay [14] and in assay [15] was inactive.
With `C[N+]1(C)CCCCC1`, the result in [1], in [2], in assay [3], in assay [4], in [5] and in assay [6] was inactive. Further, the call in [7], in assay [8], in assay [9], in assay [17], in assay [10] and in assay [11] was inactive. Moreover, the outcome in assay [12], in assay [13], in assay [14] and in assay [15] was inactive.
Consider `O=C(O)c1cc(Oc2ccc(C(F)(F)F)cc2Cl)ccc1[N+](=O)[O-]`, for which the outcome in assay [1], in assay [2], in assay [3], in assay [4], in assay [5] and in assay [6] was inactive. Further, the call in [7], in [8], in assay [9], in assay [16], in [10] and in assay [11] was inactive. Also, the outcome in [18], in assay [12], in assay [13] and in assay [14] was inactive.

The values are drawn from PubChem BioAssay (EPA / NIEHS).
